Screening results deposited in PubChem BioAssay by several laboratories.
MEKK3 PB1 HTS: MEKK3-MEK5 PB1 interaction, increase or decrease. binding response (% of control), % at 10 µM. bead-based flow cytometry, Alexa488-MEK5 binding to MEKK3; actives lie on both sides; 0 = blocked by unlabeled MEK5, 100 = vehicle. Q99759. 290,000 tested, 1.4% active;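 active = binding response more than 3 SD above or below the average of its plate-row segment, actives on both sides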;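 note: Alexa488 bead fluorescence after subtracting the streptavidin-only scavenger bead signal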
Mot1-301 SUMO: inhibitors of SUMOylation pathway: yeast Mot1-301 growth rescue | S. cerevisiae Mot1-301 growth rescue, ATP luminescence, 38.5C; percent above DMSO median, 100 means doubled | growth rescue, % at 18.8 µM | 320,000 tested, 1% active;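 active = every valid replicate shows activation above 250% relative to neutral control wells; inactive = the rest, any valid replicate at or below 250%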;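 note: OY570 slx delta 5 strain wells were the positive control but not used for scaling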
MEKK2mut PB1 HTS: signal of MEK5 binding to mutant human MEKK2 PB1 domain | bead flow cytometry, Alexa488-MEK5 binding to MEKK2 mutant | percent response, % at 10 µM | 290,000 tested, 0.35% active; in the data active = percent response above about 24%, passing the limit was not always enough
MEKK2 WT-MEK5: raises or lowers MEK5 binding to wildtype human MEKK2 PB1 domain. binding response (% of control), % at 10 µM. AID 1531. 290,000 tested, 1.1% active. bead flow cytometry, Alexa488-MEK5 binding to MEKK2 WT; actives lie on both sides. Q9Y2U5; in the data active = binding response below about 67% or above about 130%
CHT PAM: human CHT allosteric activation; Q9GZV3; CHT-expressing cells, membrane potential dye, choline EC20; hits give high values; LV-AA mutant CHT in HEK293 cells; 310,000 tested, 0.49% active; AID 488977; B-score at 10 µM;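 active = initial fluorescence not abnormally high and integrated response B-score, plate-corrected, over 3 SD above library mean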
Target sequence (Q9GZV3 whole entry, looked up): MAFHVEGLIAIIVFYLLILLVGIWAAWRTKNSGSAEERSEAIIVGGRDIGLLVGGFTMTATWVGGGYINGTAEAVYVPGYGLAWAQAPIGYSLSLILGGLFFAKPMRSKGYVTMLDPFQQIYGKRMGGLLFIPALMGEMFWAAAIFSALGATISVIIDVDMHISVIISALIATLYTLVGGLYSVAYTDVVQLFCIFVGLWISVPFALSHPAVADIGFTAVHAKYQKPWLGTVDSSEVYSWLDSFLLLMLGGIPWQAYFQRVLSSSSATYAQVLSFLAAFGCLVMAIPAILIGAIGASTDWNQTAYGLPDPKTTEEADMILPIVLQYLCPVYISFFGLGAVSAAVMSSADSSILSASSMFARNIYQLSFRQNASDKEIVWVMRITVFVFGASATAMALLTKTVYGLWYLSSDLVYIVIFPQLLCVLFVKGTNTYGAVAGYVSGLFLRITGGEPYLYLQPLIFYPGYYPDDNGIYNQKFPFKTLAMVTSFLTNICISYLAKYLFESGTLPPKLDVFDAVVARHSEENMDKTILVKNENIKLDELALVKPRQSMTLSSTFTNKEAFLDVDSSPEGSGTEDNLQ
CHT inh: inhibits the human high affinity choline transporter; Q9GZV3; CHT-expressing cells, membrane potential dye, choline response; hits give low values; B-score at 10 µM; 310,000 tested, 0.86% active; AID 488975;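 active = B-score over 3 SD under the library average, and starting fluorescence ratio not unusually high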;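 note: choline stimulus applied at its EC90 after an EC20 pre-addition; B-score computed on integrated fluorescence ratio after choline addition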
Active calls of the source: *; i = inactive; / = no result shown; + = active, no number; ! = not active in a repeat. Hits are enriched below; roughly 4.1% of the tested compounds scored in any of these assays.

SMILES | MEKK3 PB1 HTS | Mot1-301 SUMO | MEKK2mut PB1 HTS | MEKK2 WT-MEK5 | CHT PAM | CHT inh
CC(C)(O)[C@H](O)Cc1cc2ccc(=O)oc2cc1O[C@@H]1O[C@H](CO)[C@@H](O)[C@H](O)[C@H]1O | / | 12.1 | / | / | / | /
NCCCn1c(C(=O)c2cc(Cl)c(N)c(Cl)c2)c2ccc([N+](=O)[O-])cc2[n+]1[O-] | / | 127.7 | / | / | i | -5.46*
O=C1CCn2nc(-c3ccc(Cl)cc3)cc2N1 | 107.0 | 604.8* | 12.0 | 114.0 | i | i
Cc1cc(=O)c(C(=O)Nc2ccc(N3CCOCC3)cc2N2CCOCC2)nn1-c1ccccc1Cl | / | -5.9 | / | / | / | /
Cc1cccc[n+]1CCCCCCCCCC[n+]1ccccc1C | 101.0 | -7.1 | 3.0 | 104.0 | i | i
CC(=O)c1cccc(N(CC(=O)Nc2ccccc2C(=O)N2CCCC2)S(C)(=O)=O)c1 | 104.0 | 1.7 | 10.0 | 109.0 | i | i
Cc1ccc(-c2ccc(SCC(=O)Nc3ccc4c(c3)OCCO4)nn2)cc1 | 110.0 | 2.8 | 0.0 | 102.0 | i | i
COc1cc(/C=N/n2cnnc2)ccc1OCC(=O)N1CCOCC1 | 94.0 | -1.5 | -1.0 | 96.0 | 9.61* | i
Cc1cc(C)cc(N(CC(=O)NC2CCC(C)CC2)S(=O)(=O)c2c(C)[nH]c(=O)[nH]c2=O)c1 (centres undefined) | 92.0 | -15.6 | -7.0 | 91.0 | i | i
Cc1cccc(CN2C(=O)/C(=C\c3ccc(C(=O)NCCCN4CCN(C)CC4)cc3)Oc3ccccc32)c1 | 105.0 | 191.8 | 36.0* | 162.0* | i | i
CCOC(=O)c1c(O)c(Cl)c(C)[nH]c1=O | 112.0 | 17.5 | -2.0 | 103.0 | i | i
CN1CCN(C(=O)CN(Cc2ccc(Cl)cc2)S(C)(=O)=O)CC1 | 100.0 | 15.9 | 6.0 | 101.0 | i | i
C=CCc1ccc(OC)c(OC)c1 | 101.0 | 863.6* | 0.0 | 101.0 | i | i
CCOC(=O)N1CCN(C(=S)Nc2ccc3nc(N4CCN(CC)CC4)cc(C)c3c2)CC1 | 102.0 | -5.6 | -1.0 | 109.0 | i | -8.34*
O=c1c2cc(Cl)ccc2nc(-c2ccc(Cl)c(Cl)c2)n1O | 115.0 | -25.5 | 4.0 | 111.0 | i | -6.99*
COc1cc2c(cc1OC)C(=O)N1[C@H]3c4ccccc4OC[C@@H]3[C@H](c3ccccc3)[C@]1(C)C(=O)N2 | / | 182.9 | / | / | i | i
O=C(Nc1ccc(S(=O)(=O)NCC2CCCO2)cc1)c1ccccc1 (centres undefined) | 104.0 | 10.2 | 3.0 | 107.0 | i | i
NC1=CC(=O)c2cccc3cccc1c23 | 102.0 | 102.3 | 2.0 | 101.0 | i | i
CSc1nc2ccsc2c(=O)n1-c1ccccc1 | 102.0 | 5.4 | -2.0 | 98.0 | i | i
Cc1ccc(-c2nnn(CC(=O)Nc3cccc4cccnc34)n2)o1 | 84.0 | 352.9* | -4.0 | 88.0 | i | i
CC(C)(C)c1cnnn1-c1ccc(NC(=O)c2ccc3c(c2)OCO3)cc1 | 98.0 | 33.9 | -9.0 | 95.0 | i | i
COc1ccc(NC(=O)c2cc(S(=O)(=O)NCC3COc4ccccc4O3)ccc2F)cc1 (centres undefined) | 105.0 | -7.1 | 11.0 | 116.0 | i | i
O=C1CC(=O)Nc2cc(S(=O)(=O)Nc3ccc(F)cc3Cl)ccc2N1 | 102.0 | 1.2 | 4.0 | 103.0 | i | i
C=CCn1c(SCC(=O)OC)nc2sc3c(c2c1=O)CCN(C)C3 | 97.0 | 3.5 | 2.0 | 98.0 | 6.31* | i
Cc1ccc(-c2cnn3c(N4CCOCC4)cc(C)nc23)cc1 | 104.0 | 356.6 | 5.0 | 102.0 | i | i
SMILES | MEKK3 PB1 HTS | Mot1-301 SUMO | MEKK2mut PB1 HTS | MEKK2 WT-MEK5 | CHT PAM | CHT inh
CC(=O)NC(CC(=O)NNC(=O)c1cccs1)c1ccccc1 (centres undefined) | / | i | / | / | i | i
Cc1[nH]n(-c2ccccc2)c(=O)c1C(c1ccc(O)c([N+](=O)[O-])c1)c1c(C)[nH]n(-c2ccccc2)c1=O | 100.0 | 529.2 | 1.0 | 98.0 | i | -6.12*
CCCCC(=O)Nc1cc(N(C)C)nc2ccccc12 | 105.0 | 78.7 | 6.0 | 108.0 | i | i
O=C(c1ccccn1)N1N=C2/C(=C/c3ccccc3)CCCC2C1c1ccccc1 (centres undefined) | 96.0 | 400.0* | 0.0 | 95.0 | i | i
Cn1c(=O)c2c(ncn2CC(=O)N(Cc2ccccc2)c2ccccn2)n(C)c1=O | 100.0 | 298.6* | -4.0 | 92.0 | i | i
CCCCNS(=O)(=O)c1cccc(S(=O)(=O)N2CCCC2)c1 | 97.0 | 302.5* | 15.0 | 104.0 | i | i
COC(=O)C/C=N/N=C1/NC(=O)/C(=C/C(=O)O)S1 | 96.0 | -15.7 | 3.0 | 1.0* | i | i
Clc1ccc(OCCSCc2nc3ccccc3[nH]2)cc1 | 105.0 | 10.2 | 5.0 | 103.0 | i | i
Cc1ccc2[nH]c3c(c2c1)CN(C)CC3 | 88.0 | 45.8 | 16.0 | 101.0 | i | i
CNC(=S)NNC(=O)c1cccn(Cc2ccc(Cl)cc2Cl)c1=O | / | 335.9* | / | / | i | i
CC1CCN(CC(=O)NC(=O)NCc2ccccc2)CC1 | 95.0 | 331.5* | -2.0 | 92.0 | i | i
CN(C)C(CNC(=O)c1cccc(S(=O)(=O)NCc2ccccc2)c1)c1ccco1 (centres undefined) | / | 0.3 | / | / | i | i
Cc1ccccc1N=C(NOCc1ccc(Cl)cc1Cl)c1nonc1N | 100.0 | 17.3 | -3.0 | 97.0 | i | i
NS(=O)(=O)c1ccc(CCNc2nc3c(-c4cccc(F)c4)nnn3c3ccccc23)cc1 | 100.0 | 546.2* | -2.0 | 101.0 | i | i
Cc1onc(-c2c(Cl)cccc2Cl)c1CO/N=C(\C#N)c1c(Cl)cccc1Cl | 100.0 | -8.5 | 7.0 | 96.0 | i | i
CN(Cc1ccccc1)/C(=N/O)c1cccc(Cl)c1 | 105.0 | -0.8 | 5.0 | 103.0 | i | i
COc1cc(/C=N/O)ccc1OCc1ccc(Cl)cc1 | 96.0 | 9.5 | -4.0 | 92.0 | i | i
Cc1ccc(NC(=S)NC(=O)c2cncc(Br)c2)c(C)c1 | / | 4.1 | / | / | i | i
N=c1c(C(=O)NC2CCCCC2)cc2c(=O)n3ccccc3nc2n1CCc1ccccc1 | 99.0 | -5.2 | 10.0 | 105.0 | 7.32* | i
O=C(Nc1cccc(F)c1)c1ccc2c(c1)OCCO2 | 103.0 | 478.7* | -1.0 | 97.0 | i | i
O=C(COC(=O)c1cncc(Br)c1)NCc1ccco1 | 102.0 | 413.6* | -3.0 | 101.0 | i | i
